From PubChem BioAssay
Active and inactive are the calls of the source.

How the values were obtained:
[1] = binders of probe aFSTL3 on microarray, primary screen, stem cell growth factor project, biochemical, small-molecule microarray, fluorescence 635/667 (AID 1064); settings: higher = more signal;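 also: measures binding of the biotinylated anti-FSTL3 antibody to printed compounds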
[2] = binders from COS7 lysate, DM2A8 probe, primary screen, torsin A project, cell lysate, small-molecule microarray, fluorescence 635/667 (AID 1065); settings: higher = more signal, COS7 lysate expressing mutant human TOR1A
[3] = binders of probe aFGF2 on microarray, primary screen, stem cell growth factor project, biochemical, small-molecule microarray, fluorescence 635/667 (AID 1067); settings: higher = more signal;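 also: measures binding of biotinylated aFGF2 protein to printed compounds on slides; z-score merges feature fluorescence and signal-to-noise across triplicate slides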
[4] = binders of probe aFGF10 on microarray, primary screen, stem cell growth factor project, biochemical, small-molecule microarray, fluorescence 635/667 (AID 1071); settings: higher = more signal;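 also: score merges 667 nm spot intensity and signal to noise from triplicate slides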
[5] = biological target: Neurogenic locus notch homolog protein 2 (Homo sapiens) (UniProt Q04721); assay: Notch2 binders on small-molecule microarrays, primary screen, biochemical, small-molecule microarray, 635 nm fluorescence, stem cell growth factors (AID 1073); settings: Notch2 binding, higher = more signal
[6] = biological target: Pro-neuregulin-1, membrane-bound isoform (Homo sapiens) (UniProt Q02297); assay: NRG1 binders on small-molecule microarrays, primary screen, psychiatric disease protein project, biochemical, small-molecule microarray, fluorescence 635/667 (AID 1075); settings: NRG1 binding, 635 nm fluorescence, higher = more signal;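 also: score combines 667 nm spot fluorescence with signal to noise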
[7] = system: Neuregulin-1 EGF-like domain; assay: binders of neuregulin-1 EGF-like domain, primary screen, biochemical, small-molecule microarray, 635 nm fluorescence (AID 1081); settings: small-molecule microarray binding, higher = more signal;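 also: binding of the protein to compounds printed on small-molecule microarray slides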
[8] = FRG1 promoter luciferase signal modulators, primary screen, FRG1 inhibition for FSHD, cell-based, C2C12 myotubes, firefly/Renilla luciferase, luminescence (AID 1084); settings: higher = more signal, called active from +8 up or from −8 down
[9] = binders of probe aFST on microarray, primary screen, stem cell growth factor project, biochemical, small-molecule microarray, fluorescence 635/667 (AID 1086); settings: higher = more signal;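 also: score merges 667 nm fluorescence with signal-to-noise of each printed compound spot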
[10] = binders of probe aHhip on microarray, primary screen, stem cell growth factor project, biochemical, small-molecule microarray, fluorescence 635/667 (AID 1087); settings: higher = more signal;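 also: score merges spot fluorescence at 667nm with spot signal to noise ratio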
[11] = system: PRMT1 (protein arginine N-methyltransferase 1); assay: PRMT1 binders on small-molecule microarrays, primary screen, biochemical, small-molecule microarray, 635 nm fluorescence (AID 1088); settings: small-molecule microarray binding, higher = more signal;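 also: binding of Prmt1 protein to compounds spotted on small-molecule microarray slides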
[12] = yeast growth modulation, basal conditions, primary screen, YJM789 clinical isolate, OD600, 24 h (AID 1089);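 also: growth of clinical yeast isolate S. cerevisiae YJM 789 seeded 1000 cells per well; test concentration not given here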; settings: S. cerevisiae YJM789 growth, higher = more signal, called active from +8 up or from −8 down
[13] = fission yeast growth modulation, primary screen, strain 972, OD600, 24 h, no modulator (AID 1090);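 also: basal condition with compound alone and no growth modifier present; test concentration not given here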; settings: S. pombe 972 growth, higher = more signal, called active from +8 up or from −8 down
[14] = S. cerevisiae growth modulation with rapamycin, primary screen, strain BY4716, OD600, 96 h (AID 1091); settings: higher = more signal, called active from +8 up or from −8 down; also: test concentration not given here
[15] = biological target: Torsin-1A-interacting protein 2 (Homo sapiens) (UniProt Q8NFQ8); assay: LULL1 binders on small-molecule microarray, primary screen, cell lysate, human LULL1 lysate, 635/667 nm fluorescence (AID 1092); settings: hLULL1 lysate binding, 635 nm fluorescence, higher = more signal;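 also: probe is lysate of COS7 cells overexpressing human LULL1; score merges per-feature 667 nm fluorescence with signal-to-noise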
[16] = E. coli growth modulation, two-sided OD650, primary screen, E. coli filamentation project, strain DRC41, 24 h (AID 1093); settings: OD650, 24 h, higher = more signal, called active from +8 up or from −8 down;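 also: MC1000 strain lacking acrAB efflux and sulA so SOS filamentation is blocked; test concentration not given here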
[17] = small-molecule microarray binders of probe aLefty2, primary screen, biochemical, biotinylated probe, 635/667 nm fluorescence (AID 1094); settings: higher = more signal;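 also: score merges spot fluorescence near 667 nm with spot signal-to-noise ratio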
[18] = system: Noggin (protein binding on small-molecule microarray); assay: Noggin binders on small-molecule microarray, primary screen, biochemical, 635/667 nm fluorescence (AID 1095); settings: 635 nm fluorescence, higher = more signal;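 also: score merges 667 nm feature fluorescence with signal to noise over triplicate slides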
[19] = biological target: Neurogenic locus notch homolog protein 3 (Homo sapiens) (UniProt Q9UM47); assay: NOTCH3 binders on small-molecule microarray, primary screen, biochemical, 635/667 nm fluorescence (AID 1096); settings: NOTCH3 binding, 635 nm fluorescence, higher = more signal
[20] = small-molecule microarray binders of probe aEGFR, primary screen, biochemical, biotinylated probe, 635/667 nm fluorescence (AID 1097); settings: higher = more signal;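 also: probe is a biotinylated anti-EGFR antibody binding compounds printed on slides; score combines fluorescence near 667 nm and signal to noise of each spot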

Sequence of Torsin-1A-interacting protein 2 (Homo sapiens) (Q8NFQ8 whole entry, looked up): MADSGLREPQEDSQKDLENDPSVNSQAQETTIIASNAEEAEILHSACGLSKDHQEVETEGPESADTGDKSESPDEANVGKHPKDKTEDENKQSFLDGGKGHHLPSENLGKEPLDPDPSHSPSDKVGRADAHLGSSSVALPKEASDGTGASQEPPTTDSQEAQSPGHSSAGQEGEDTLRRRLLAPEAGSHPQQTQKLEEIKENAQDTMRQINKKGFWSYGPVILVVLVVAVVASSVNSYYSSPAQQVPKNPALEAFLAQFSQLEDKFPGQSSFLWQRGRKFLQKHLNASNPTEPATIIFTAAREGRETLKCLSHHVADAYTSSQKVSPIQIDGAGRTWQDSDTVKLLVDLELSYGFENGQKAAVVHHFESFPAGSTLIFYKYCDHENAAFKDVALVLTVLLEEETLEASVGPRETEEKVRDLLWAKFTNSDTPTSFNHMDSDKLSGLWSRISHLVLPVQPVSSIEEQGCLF
Sequence of Pro-neuregulin-1, membrane-bound isoform (Homo sapiens) (Q02297 whole entry, looked up, the tested form may be a part, canonical isoform): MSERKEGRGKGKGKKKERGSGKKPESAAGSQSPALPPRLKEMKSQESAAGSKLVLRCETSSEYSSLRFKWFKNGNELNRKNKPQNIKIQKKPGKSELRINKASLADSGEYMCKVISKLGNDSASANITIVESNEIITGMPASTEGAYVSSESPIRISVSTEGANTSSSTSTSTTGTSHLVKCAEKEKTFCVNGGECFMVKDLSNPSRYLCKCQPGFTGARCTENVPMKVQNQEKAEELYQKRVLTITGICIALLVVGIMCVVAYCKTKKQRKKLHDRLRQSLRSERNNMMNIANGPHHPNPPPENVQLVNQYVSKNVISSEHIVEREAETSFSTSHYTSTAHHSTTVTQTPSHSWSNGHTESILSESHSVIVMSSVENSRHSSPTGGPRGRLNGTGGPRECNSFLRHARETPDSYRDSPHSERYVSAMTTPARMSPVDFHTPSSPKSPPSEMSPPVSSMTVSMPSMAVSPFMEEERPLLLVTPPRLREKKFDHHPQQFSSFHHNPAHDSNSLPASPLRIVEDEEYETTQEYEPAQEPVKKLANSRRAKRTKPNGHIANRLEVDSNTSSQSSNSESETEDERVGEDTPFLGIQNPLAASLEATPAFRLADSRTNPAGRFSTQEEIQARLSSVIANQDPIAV
Sequence of Neurogenic locus notch homolog protein 2 (Homo sapiens) (Q04721 whole entry, looked up, canonical isoform): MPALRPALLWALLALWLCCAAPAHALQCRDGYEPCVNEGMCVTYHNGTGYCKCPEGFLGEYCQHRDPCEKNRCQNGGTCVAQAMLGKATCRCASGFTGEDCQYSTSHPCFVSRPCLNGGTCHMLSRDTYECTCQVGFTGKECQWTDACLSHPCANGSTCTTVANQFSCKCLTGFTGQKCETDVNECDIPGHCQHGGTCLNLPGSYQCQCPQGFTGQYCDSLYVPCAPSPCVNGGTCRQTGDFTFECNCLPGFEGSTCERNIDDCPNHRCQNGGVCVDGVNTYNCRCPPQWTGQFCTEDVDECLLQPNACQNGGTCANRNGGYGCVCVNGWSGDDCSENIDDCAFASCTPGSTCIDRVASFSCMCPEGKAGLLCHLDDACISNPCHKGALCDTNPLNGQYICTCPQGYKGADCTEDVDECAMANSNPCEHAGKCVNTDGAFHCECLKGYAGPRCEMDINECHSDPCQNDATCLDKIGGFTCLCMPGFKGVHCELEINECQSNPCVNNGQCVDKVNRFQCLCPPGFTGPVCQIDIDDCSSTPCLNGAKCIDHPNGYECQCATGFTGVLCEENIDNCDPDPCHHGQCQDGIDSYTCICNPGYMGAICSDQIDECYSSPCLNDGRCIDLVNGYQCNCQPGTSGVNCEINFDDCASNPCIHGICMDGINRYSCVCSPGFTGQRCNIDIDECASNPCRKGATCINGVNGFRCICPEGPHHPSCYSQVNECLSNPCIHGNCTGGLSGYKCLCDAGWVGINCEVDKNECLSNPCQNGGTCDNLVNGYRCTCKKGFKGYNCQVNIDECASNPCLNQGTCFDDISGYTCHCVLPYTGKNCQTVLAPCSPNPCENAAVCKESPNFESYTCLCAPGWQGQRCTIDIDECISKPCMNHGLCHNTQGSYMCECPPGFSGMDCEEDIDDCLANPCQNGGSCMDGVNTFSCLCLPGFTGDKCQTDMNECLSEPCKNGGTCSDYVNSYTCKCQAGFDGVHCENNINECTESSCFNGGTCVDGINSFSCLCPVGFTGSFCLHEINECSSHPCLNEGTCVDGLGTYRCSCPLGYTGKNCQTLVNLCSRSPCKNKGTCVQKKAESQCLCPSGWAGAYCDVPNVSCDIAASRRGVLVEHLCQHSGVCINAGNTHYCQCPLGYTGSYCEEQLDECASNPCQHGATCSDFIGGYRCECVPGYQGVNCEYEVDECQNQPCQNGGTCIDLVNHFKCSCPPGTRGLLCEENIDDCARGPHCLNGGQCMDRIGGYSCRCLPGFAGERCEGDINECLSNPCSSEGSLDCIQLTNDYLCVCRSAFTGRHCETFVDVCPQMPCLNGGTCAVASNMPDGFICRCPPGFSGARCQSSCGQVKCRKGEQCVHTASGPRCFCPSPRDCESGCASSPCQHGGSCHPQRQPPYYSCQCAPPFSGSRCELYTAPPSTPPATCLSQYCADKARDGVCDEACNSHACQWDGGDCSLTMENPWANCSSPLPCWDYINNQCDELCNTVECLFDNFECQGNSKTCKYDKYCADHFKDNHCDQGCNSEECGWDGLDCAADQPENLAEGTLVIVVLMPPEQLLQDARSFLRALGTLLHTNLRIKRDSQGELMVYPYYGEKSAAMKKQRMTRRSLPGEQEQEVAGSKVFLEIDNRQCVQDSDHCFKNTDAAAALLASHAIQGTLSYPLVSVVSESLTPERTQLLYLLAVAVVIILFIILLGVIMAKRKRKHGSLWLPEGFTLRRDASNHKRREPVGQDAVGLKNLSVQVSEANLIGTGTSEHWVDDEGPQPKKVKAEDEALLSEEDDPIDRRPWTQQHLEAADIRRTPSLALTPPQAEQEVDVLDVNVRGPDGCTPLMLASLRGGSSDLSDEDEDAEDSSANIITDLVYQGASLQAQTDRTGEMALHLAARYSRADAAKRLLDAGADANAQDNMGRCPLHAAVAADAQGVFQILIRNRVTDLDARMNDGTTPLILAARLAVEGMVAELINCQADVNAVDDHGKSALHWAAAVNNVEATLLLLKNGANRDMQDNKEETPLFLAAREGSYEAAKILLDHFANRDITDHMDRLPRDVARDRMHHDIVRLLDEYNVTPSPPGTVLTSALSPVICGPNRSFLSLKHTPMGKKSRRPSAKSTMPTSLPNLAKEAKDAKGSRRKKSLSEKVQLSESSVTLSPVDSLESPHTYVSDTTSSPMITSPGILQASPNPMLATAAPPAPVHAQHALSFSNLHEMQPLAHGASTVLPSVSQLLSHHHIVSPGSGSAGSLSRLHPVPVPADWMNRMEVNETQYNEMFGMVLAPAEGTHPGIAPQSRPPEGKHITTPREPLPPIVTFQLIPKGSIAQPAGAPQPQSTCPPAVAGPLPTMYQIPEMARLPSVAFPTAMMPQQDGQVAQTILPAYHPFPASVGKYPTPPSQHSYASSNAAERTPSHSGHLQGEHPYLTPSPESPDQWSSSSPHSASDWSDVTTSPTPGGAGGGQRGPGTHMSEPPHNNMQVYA

Compound: CN(C)CCCNC(=O)[C@@]1(C)c2ccccc2C(=O)N(Cc2ccccc2)[C@H]1c1ccc(CO)cc1
- composite z-score [1]: 1.2
- composite z-score [2]: -0.333
- composite z-score [3]: -0.116
- composite z-score [4]: -0.305
- composite z-score [5]: -0.675
- composite z-score [6]: 1.62
- composite z-score [7]: 0.562
- z-score [8]: -0.839 (inactive)
- composite z-score [9]: -0.0584
- composite z-score [10]: -0.0074
- composite z-score [11]: 0.988
- z-score [12]: -0.466 (inactive)
- z-score [13]: -0.505 (inactive)
- z-score [14]: -0.577 (inactive)
- composite z-score [15]: 2.82
- z-score [16]: 1.16 (inactive)
- composite z-score [17]: 0.151
- composite z-score [18]: 0.0474
- composite z-score [19]: -0.652
- composite z-score [20]: -0.0639

Compound: CC1CC/C=C\[C@H]2OC34C=CCN(c5ccc(Cl)cc5)C(=O)[C@H]3N(CCCCCO)C(=O)[C@]4(C)C2C(=O)O1 (stereo not given in full)
- composite z-score [1]: 0.124
- composite z-score [2]: -0.673
- composite z-score [3]: -0.16
- composite z-score [4]: -1.26
- composite z-score [5]: -1.01
- composite z-score [6]: 0.332
- composite z-score [7]: 0.429
- z-score [8]: 0.581 (inactive)
- composite z-score [9]: -0.999
- composite z-score [10]: -0.0994
- composite z-score [11]: -0.318
- z-score [12]: 0.184 (inactive)
- z-score [13]: 0.177 (inactive)
- z-score [14]: -0.166 (inactive)
- composite z-score [15]: -1
- z-score [16]: -0.367 (inactive)
- composite z-score [17]: -0.233
- composite z-score [18]: -1.33
- composite z-score [19]: -0.394
- composite z-score [20]: -0.302

Compound: C=CCNC(=O)[C@H]1[C@@H]2C(=O)O[C@@H](c3ccccc3)[C@@H](c3ccccc3)N2[C@@H](c2ccc(O)cc2)[C@]12C(=O)N(C(=O)OCCOC)c1ccccc12
- composite z-score [1]: -0.548
- composite z-score [2]: 0.267
- composite z-score [3]: 0.0407
- composite z-score [4]: 1.16
- composite z-score [5]: 1.05
- composite z-score [6]: 1.33
- composite z-score [7]: 1.29
- z-score [8]: -1.96 (inactive)
- composite z-score [9]: 0.303
- composite z-score [10]: -0.541
- composite z-score [11]: 1.42
- z-score [12]: 0.734 (inactive)
- z-score [13]: -0.66 (inactive)
- z-score [14]: 2.39 (inactive)
- composite z-score [15]: 2.84
- z-score [16]: 0.507 (inactive)
- composite z-score [17]: -0.0095
- composite z-score [18]: 0.537
- composite z-score [19]: 1
- composite z-score [20]: 0.0798

Compound: CCC[C@@H]1C[C@@]1(CCC)[C@@H](NC(=O)OCc1ccccc1)c1ccc(-c2ccccc2)cc1
- composite z-score [1]: 0.49
- composite z-score [2]: -0.602
- composite z-score [3]: 0.0572
- composite z-score [4]: -0.68
- composite z-score [5]: -0.527
- composite z-score [6]: -0.271
- composite z-score [7]: -0.76
- z-score [8]: -1.93 (inactive)
- composite z-score [9]: -0.294
- composite z-score [10]: 3.09
- composite z-score [11]: -0.936
- z-score [12]: -0.979 (inactive)
- z-score [13]: -15.5 (active)
- z-score [14]: -0.0091 (inactive)
- composite z-score [15]: 0.543
- z-score [16]: 0.0945 (inactive)
- composite z-score [17]: 0.239
- composite z-score [18]: -0.0553
- composite z-score [19]: -0.621
- composite z-score [20]: -0.186

Compound: CCOC(=O)C1=CC[C@@H](c2cccc(Cl)c2)N(S(=O)(=O)c2ccc(C)cc2)C1
- composite z-score [1]: 0.432
- composite z-score [2]: 0.627
- composite z-score [3]: 0.067
- composite z-score [4]: 0.336
- composite z-score [5]: 0.0142
- composite z-score [6]: 1.31
- composite z-score [7]: 1.2
- z-score [8]: -2.76 (inactive)
- composite z-score [9]: 0.329
- composite z-score [10]: -0.0994
- composite z-score [11]: 0.335
- z-score [12]: -1.89 (inactive)
- z-score [13]: -0.0856 (inactive)
- z-score [14]: 0.311 (inactive)
- composite z-score [15]: 2.54
- z-score [16]: -0.363 (inactive)
- composite z-score [17]: 0.0771
- composite z-score [18]: 0.0745
- composite z-score [19]: 0.126
- composite z-score [20]: -0.0803

Compound: Cc1cc(C)c(C(O)C2C=CC3C(=O)N(c4ccccc4)C(=O)C3N2Nc2ccc(C(C)C)cc2)c(C)c1 (stereo not given)
- composite z-score [1]: 0.224
- composite z-score [2]: 0.243
- composite z-score [3]: 0.172
- composite z-score [4]: 0.941
- composite z-score [5]: 1.66
- composite z-score [6]: 1.91
- composite z-score [7]: 1.25
- z-score [8]: 1.44 (inactive)
- composite z-score [9]: 1.37
- composite z-score [10]: 0.128
- composite z-score [11]: 1.57
- z-score [12]: 1.14 (inactive)
- z-score [13]: 0.863 (inactive)
- z-score [14]: 1.26 (inactive)
- composite z-score [15]: 3.42
- z-score [16]: -1.87 (inactive)
- composite z-score [17]: 0.255
- composite z-score [18]: -0.163
- composite z-score [19]: 1.03
- composite z-score [20]: -0.0172

Compound: COCCOC(=O)N1C(=O)[C@@]2(c3cc(C#CC4=CCCCC4)ccc31)[C@H](c1ccc(OCCO)cc1)N1[C@H](c3ccccc3)[C@H](c3ccccc3)OC(=O)[C@H]1[C@@H]2C(=O)N1CCN(c2ncccn2)CC1
- composite z-score [1]: 0.0516
- composite z-score [2]: 0.504
- composite z-score [3]: 0.0664
- composite z-score [4]: 0.874
- composite z-score [5]: 1.31
- composite z-score [6]: 0.521
- composite z-score [7]: 1.05
- z-score [8]: -0.64 (inactive)
- composite z-score [9]: 0.59
- composite z-score [10]: 0.0053
- composite z-score [11]: 1.46
- z-score [12]: 0.372 (inactive)
- z-score [13]: 1.23 (inactive)
- z-score [14]: 3.64 (inactive)
- composite z-score [15]: 1.73
- z-score [16]: 1.37 (inactive)
- composite z-score [17]: 0.0444
- composite z-score [18]: 0.788
- composite z-score [19]: 1.1
- composite z-score [20]: 0.0289

Compound: O=C1NC(=O)C2C1C=CC(C(O)c1c(F)cccc1Cl)N2Nc1ccc(Cl)cc1Cl (stereo not given)
- composite z-score [1]: 1.38
- composite z-score [2]: 1.79
- composite z-score [3]: 0.0389
- composite z-score [4]: 0.424
- composite z-score [5]: 1.29
- composite z-score [6]: 1.37
- composite z-score [7]: 1.17
- z-score [8]: -1.03 (inactive)
- composite z-score [9]: 1.22
- composite z-score [10]: -0.216
- composite z-score [11]: 0.0621
- z-score [12]: -20.9 (active)
- z-score [13]: -1.98 (inactive)
- z-score [14]: 1.65 (inactive)
- composite z-score [15]: 3.2
- z-score [16]: -3.22 (inactive)
- composite z-score [17]: 0.319
- composite z-score [18]: -0.836
- composite z-score [19]: 0.53
- composite z-score [20]: 0.0069

Compound: COC(=O)c1c2oc(c1C(=O)OC)C(=O)N(C)Cc1cn(nn1)C[C@H](Cc1ccccc1)NC(=O)N[C@H](CO)CC2
- composite z-score [1]: -0.239
- composite z-score [2]: -0.705
- composite z-score [3]: -0.174
- composite z-score [4]: -0.248
- composite z-score [5]: -0.867
- composite z-score [6]: -0.638
- composite z-score [7]: -0.717
- z-score [8]: -0.161 (inactive)
- composite z-score [9]: -0.276
- composite z-score [10]: 0.0854
- composite z-score [11]: -0.929
- z-score [12]: 1.23 (inactive)
- z-score [13]: 0.914 (inactive)
- z-score [14]: 0.556 (inactive)
- composite z-score [15]: -0.609
- z-score [16]: -0.666 (inactive)
- composite z-score [17]: -0.174
- composite z-score [18]: -0.244
- composite z-score [19]: 0.15
- composite z-score [20]: -0.154
